Usually AC50 stands for the concentration giving half of the maximal activity seen.

For experiment [1], the target named is Cellular tumor antigen p53 (Homo sapiens) (UniProt P04637). Description: TOX21_p53_BLA_p3_ratio: Tox21 HCT-116 p53 Agonism Beta-lactamase Assay, Ratio, Phase 3 (AID 2283596). In short, it runs like this: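 HCT116 p53-bla cells (4000/well) given compound in DMSO (217-fold dilution) after 5 h, incubated 16 h at 37C. CCF4-AM substrate 2 h at room temperature; 460/530 nm emission ratio, gain fitted against DMSO.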
Chain of Cellular tumor antigen p53 (Homo sapiens) (P04637 whole entry, looked up): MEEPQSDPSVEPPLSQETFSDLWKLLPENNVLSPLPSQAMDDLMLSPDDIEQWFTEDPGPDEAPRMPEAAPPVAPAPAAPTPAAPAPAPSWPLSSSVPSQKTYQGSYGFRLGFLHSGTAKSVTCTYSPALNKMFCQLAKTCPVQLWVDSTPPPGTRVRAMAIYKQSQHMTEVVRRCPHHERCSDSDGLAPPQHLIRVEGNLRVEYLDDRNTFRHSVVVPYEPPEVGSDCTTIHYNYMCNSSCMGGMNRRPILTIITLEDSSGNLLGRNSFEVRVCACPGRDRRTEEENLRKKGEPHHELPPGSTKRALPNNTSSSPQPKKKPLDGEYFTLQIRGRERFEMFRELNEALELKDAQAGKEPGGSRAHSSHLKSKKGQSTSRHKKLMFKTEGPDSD

Experiment [2] can be described thus: TOX21_p53_BLA_p4_viability: Viability Assessment in the Tox21 HCT-116 p53 Agonism Beta-lactamase Assay, Phase 4 (AID 2283597).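 Further: hits lower the luminescence signal meaning cytotoxicity.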 The essentials:
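Following a 16 h exposure at 37C, the treated HCT116 wells were first read for the FRET ratio. They were then lysed with CellTiter-Glo, and ATP luminescence was recorded after 30 min at room temperature.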

The target of experiment [3] is Cellular tumor antigen p53 (Homo sapiens) (UniProt P04637). As to the kind of experiment: TOX21_p53_BLA_p5_ratio: Tox21 HCT-116 p53 Agonism Beta-lactamase Assay, Ratio, Phase 5 (AID 2283599). In short, it runs like this:
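HCT-116 cells carrying a p53-inducible beta-lactamase reporter were seeded at 4000 cells/well and dosed after 5 h with compound in DMSO (217-fold dilution). After 16 h at 37C, CCF4-AM substrate was added for 2 h, and the 460/530 nm emission ratio was scored as gain-of-signal versus DMSO.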

Experiment [4] in a line: TOX21_p53_BLA_p5_viability: Viability Assessment in the Tox21 HCT-116 p53 Agonism Beta-lactamase Assay, Phase 5 (AID 2283600). The essentials: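 After the 460/530 nm beta-lactamase measurement, the wells received an ATP-detection luciferase reagent; signal was read 30 min later at RT. Compound treatment lasted 16 h on cells pre-incubated 5 h post-seeding.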
Experiment [5] deals with Cellular tumor antigen p53 (Homo sapiens) (UniProt P04637). As to the kind of experiment: TOX21_p53_BLA_p4_ratio: Tox21 HCT-116 p53 Agonism Beta-lactamase Assay, Ratio, Phase 4 (AID 2283601). The essentials:
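HCT116 cells carrying an inducible beta-lactamase reporter were plated at 4000 cells/well, rested 5 h, then exposed to compounds in DMSO (217-fold dilution) for 16 h at 37C. CCF4-AM substrate was loaded 2 h at room temperature; 460/530 nm emission ratio scored gain-of-signal versus DMSO.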

Records with an inconclusive call do not appear. Calls of active or inactive are those of the source. How the source made its calls: active means hit-call score of the fitted dose curve at least 0.9, where 1 is the maximum; inconclusive means response in the unintended direction; inactive means score below 0.9.

As to `C/C(=C\C(=O)OCCCCCCCCC(=O)O)C[C@@H]1OC[C@H](C[C@@H]2O[C@H]2[C@@H](C)[C@H](C)O)[C@@H](O)[C@H]1O`, the result in experiment [1], in experiment [2], in experiment [3], in experiment [4] and in experiment [5] was inactive.

On to `Cc1nc2ccccc2s1`, for which the result in experiment [1], in experiment [2] and in experiment [4] was inactive.

Regarding `COc1ccc(Nc2ccc(OC)cc2)cc1`, the outcome in experiment [1] and in experiment [2] was inactive. The concentration at half-maximal activity (AC50) in experiment [5] is 73.2 µM (active).

As for `CC(C)(O/N=C(\C(=O)N[C@@H]1C(=O)N2C(C(=O)[O-])=C(C[n+]3ccccc3)CS[C@H]12)c1csc(N)n1)C(=O)O`, the result in experiment [1], in experiment [2], in experiment [3], in experiment [4] and in experiment [5] was inactive.

For the compound `Nc1nc(N)c(-c2ccccc2)s1`, the outcome in experiment [1], in experiment [2], in experiment [3], in experiment [4] and in experiment [5] was inactive.

On to `O=[N+]([O-])c1cc(Cl)c(Cl)c(Cl)c1Cl`, for which the result in experiment [1], in experiment [2] and in experiment [5] was inactive.

As for `Cc1ccccc1C(=O)O`, the outcome in experiment [1], in experiment [2] and in experiment [5] was inactive.

Regarding `OCC(O)CN1CCN(c2ccccc2)CC1` (stereo not given), the result in experiment [1] and in experiment [3] was inactive.

On to `C[N+](C)(C)CC(O)CCl` (stereo not given), for which the outcome in experiment [1], in experiment [2] and in experiment [5] was inactive.

Turning to `C[N+]1(C)CCN(CC(O)(c2ccccc2)C2CCCCC2)CC1` (stereo not given), the outcome in experiment [1], in experiment [2] and in experiment [4] was inactive.

Consider `O=C1CCN(c2ccccc2)N1`, for which the outcome in experiment [1], in experiment [2] and in experiment [4] was inactive.

Take `O=C1NC(=O)c2cc([N+](=O)[O-])ccc21`: the outcome in experiment [1], in experiment [2], in experiment [3] and in experiment [5] was inactive.

For the compound `CC(C)N=C=NC(C)C`, the outcome in experiment [1], in experiment [3], in experiment [4] and in experiment [5] was inactive.

`O=C(Nc1cccc(C2=NCCN2)c1)Nc1cccc(C2=NCCN2)c1`: the outcome in experiment [1], in experiment [2], in experiment [3] and in experiment [5] was inactive.

In the case of `C=COCCCCO`, the result in experiment [1], in experiment [2], in experiment [3] and in experiment [5] was inactive.

As to `N=C(N)c1ccc(C=Cc2ccc(C(=N)N)cc2O)cc1`, the result in experiment [1], in experiment [2], in experiment [3] and in experiment [4] was inactive.

On to `Clc1ccc2nsnc2c1NC1=NCCN1`, for which the outcome in experiment [1], in experiment [3], in experiment [4] and in experiment [5] was inactive.

Regarding `CC(=O)c1ccc2ccc3ccccc3c2c1`, the result in experiment [1] and in experiment [2] was inactive. Besides, the concentration at half-maximal activity (AC50) in experiment [5] was 78.9 µM (active).

For `CCOC(=O)c1ccc(OC(=O)CCCCCN=C(N)N)cc1`, the outcome in experiment [1], in experiment [3] and in experiment [4] was inactive.

Regarding `CCN(CCCc1ccccc1)CCCc1ccccc1`, the outcome in experiment [1], in experiment [2], in experiment [4] and in experiment [5] was inactive.

Turning to `O=C(c1ccc(F)cc1)C1CCN(CCn2c(=S)[nH]c3ccccc3c2=O)CC1`, the outcome in experiment [1], in experiment [2], in experiment [3], in experiment [4] and in experiment [5] was inactive.

Take `CC(=O)OCC(=O)[C@@]1(O)CC[C@H]2[C@@H]3CCC4=CC(=O)CC[C@]4(C)C3=CC[C@@]21C`: the outcome in experiment [1], in experiment [3], in experiment [4] and in experiment [5] was inactive.

Consider `CCCCCC/C=C/C(=O)OC`, for which the result in experiment [1] and in experiment [3] was inactive.

For the compound `CC1CCCC(C)N1NC(=O)c1ccc(Cl)c(S(N)(=O)=O)c1` (stereo not given), the result in experiment [1], in experiment [3] and in experiment [4] was inactive.

Take `Cc1nc(-c2ccc(Cl)cc2)oc1COC(C)(C)C(=O)O`: the outcome in experiment [1], in experiment [3], in experiment [4] and in experiment [5] was inactive.

`CC(C)C[C@@H](N)C(=O)O`: the outcome in experiment [1], in experiment [3] and in experiment [5] was inactive.

Take `Nc1ccc(Cl)cc1[N+](=O)[O-]`: the result in experiment [1], in experiment [3] and in experiment [5] was inactive.

In the case of `O=Nc1ccc(NO)cc1`, the outcome in experiment [1], in experiment [3] and in experiment [5] was inactive.

With `CC(C)C[C@H](NC(=O)[C@@H](Cc1c[nH]c2ccccc12)NC(=O)[C@H](Cc1ccc(O)cc1)NC(=O)[C@H](CO)NC(=O)[C@H](Cc1c[nH]c2ccccc12)NC(=O)[C@H](Cc1cnc[nH]1)NC(=O)[C@@H]1CCC(=O)N1)C(=O)N[C@@H](CCCN=C(N)N)C(=O)N1CCC[C@@H]1C(=O)NCC(N)=O`, the result in experiment [1], in experiment [3], in experiment [4] and in experiment [5] was inactive.

`CC(C)NCC(O)COc1ccccc1-n1cccc1` (stereo not given): the result in experiment [1], in experiment [3], in experiment [4] and in experiment [5] was inactive.

For the compound `CC(C)(C)c1ccc(C=O)cc1`, the outcome in experiment [1], in experiment [4] and in experiment [5] was inactive.

As to `COc1ccc(CCC(=O)c2c(O)cc(O[C@@H]3O[C@H](CO)[C@@H](O)[C@H](O)[C@H]3O[C@@H]3O[C@@H](C)[C@H](O)[C@@H](O)[C@H]3O)cc2O)cc1O`, the outcome in experiment [1], in experiment [4] and in experiment [5] was inactive.

With `CCNC(=O)NCCCOc1cccc(CN2CCCCC2)c1`, the outcome in experiment [1] and in experiment [5] was inactive.

`O=C(O)COc1ccccc1/C=N/NC(=O)c1ccncc1`: the outcome in experiment [1], in experiment [3] and in experiment [5] was inactive.

As to `CC(Oc1ccccc1)C(=O)N[C@@H]1C(=O)N2[C@@H]1SC(C)(C)[C@@H]2C(=O)O` (stereo not given in full), the outcome in experiment [1], in experiment [3] and in experiment [5] was inactive.

As to `ClC/C=C\CCl`, the outcome in experiment [1] and in experiment [5] was inactive.

Consider `C1=C\CC/C=C\CC/1`, for which the result in experiment [1] and in experiment [4] was inactive.

Regarding `CCCC(C)C`, the outcome in experiment [1], in experiment [3], in experiment [4] and in experiment [5] was inactive.

With `OCC(F)(F)F`, the result in experiment [1] and in experiment [4] was inactive.

For `C[C@H]1[C@H](NC(=O)C(=NOC(C)(C)C(=O)O)c2csc(N)n2)C(=O)N1S(=O)(=O)O`, the outcome in experiment [1] and in experiment [5] was inactive.

For the compound `CCCCOCCCC`, the outcome in experiment [1], in experiment [4] and in experiment [5] was inactive.

On to `OCCCCCCCl`, for which the outcome in experiment [1] and in experiment [5] was inactive.

Consider `CC#CCC(C)[C@H](O)/C=C/[C@@H]1[C@H]2C/C(=C/CCCC(=O)O)C[C@H]2C[C@H]1O` (stereo not given in full), for which the outcome in experiment [1] and in experiment [5] was inactive.

Source of the values: PubChem BioAssay (EPA / NIEHS).
